The record followed here is PubChem BioAssay (NCI).

Common to all, as to assay: NCI-60 one-dose screen, 48 h (100 = growth as untreated, 0 = no growth, -100 = all killed)
Holding throughout (settings): 10 µM unless noted

The subject of assay [1] is SR leukemia.
In assay [2] the test system is RPMI-8226 leukemia.
The subject of assay [3] is OVCAR-8 ovarian.
In assay [4] the test system is OVCAR-5 ovarian.
The subject of assay [5] is OVCAR-4 ovarian.
The subject of assay [6] is SK-OV-3 ovarian.
Assay [7] concerns IGROV1 ovarian.
Assay [8] concerns OVCAR-3 ovarian.
Assay [9] deals with HS 578T breast.
The subject of assay [10] is NCI/ADR-RES ovarian.
For assay [11], the system named is T-47D breast.
For assay [12], the system named is BT-549 breast.
Assay [13] relates to MDA-MB-435 melanoma.
The test system of assay [14] is SW-620 colon.
Assay [15] has as its system MCF7 breast.
Assay [16] concerns HCT-116 colon.
For assay [17], the system named is HCC-2998 colon.
The test system of assay [18] is KM12 colon.
Assay [19] relates to MDA-MB-468 breast.

This is part of a sample that, as a whole, favours compounds with a hit. Of some 83,000 tested, about 20% had one in any assay.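 For each line, cells grew in 96-well plates with the test compound present at a single concentration for 48 hours.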 Unmarked numbers belong to inactive results. Active and inactive are the calls of the source. How the source made its calls: active means growth percent below 10; inactive means the rest.

For `Cc1cc(C)cc(NC(=O)Cn2cc(COn3nnc4ccccc43)nn2)c1`, the growth in [1] is 90.1%; in assay [2], 108%; in assay [3] it was 104%; in assay [4], 102%; in assay [5], 109%; in assay [6], 103%. Moreover, the growth in [7] is 104%; in [8], 129%; in [9], 102%; in assay [10] it was 102%; in assay [11], 100%; in assay [12], 108%. Also, the growth was 100% in [13]; 115% in assay [14]; 99.5% in [15]; 103% in assay [16]; 104% in assay [17]; 114% in [18]. For the same compound, in [19], the growth was 98.7%.

On to `CN(C)CCCNC(=O)c1cc(NC(=O)c2cc(NC(=O)c3ccc(/C=C/c4ccccc4)cc3)cn2C)cn1C`, for which the growth in assay [1] is -30.3% (active); in assay [2], -0.0203% (active); in assay [3] it was 35.7%; in [4], 105%; in assay [5] it was 58.4%; in [6], 88.7%. In addition, the growth in assay [7] was 78.3%; in assay [8], 51.6%; in assay [9], 94.6%; in assay [10], 91.6%; in assay [11], 54.5%; in assay [12], 69.2%. For the same compound, the growth in [13] was 58.6%; in assay [14] it was 7.42% (active); in assay [15], -85.9% (active); in assay [16] it was 0.824% (active); in [17], 42.3%; in assay [18] it was -16.5% (active). For the same compound, the growth in assay [19] is 37.4%.

As to `Cn1cc(-c2nc(N)nnc2-c2c[nH]c3ccc(Br)cc23)c2cc(Br)cnc21`, the growth in assay [1] is -17.2% (active); in [2] it was -12% (active); in assay [3], 1.57% (active); in assay [4], 21.8%; in [5], 32.8%; in assay [6], 9.61% (active). Besides, the growth in [7] is 14.2%; in assay [8], 0.628% (active); in [9], 30.2%; in assay [10], 12.5%; in assay [11], 34.6%; in assay [12], -33.4% (active). Besides, the growth in assay [13] was -20.8% (active); in [14], 20.8%; in assay [15], 3.81% (active); in [16], -37.1% (active); in assay [17] it was 1.16% (active); in assay [18], 5.44% (active). Moreover, the growth in assay [19] is 1.62% (active).

Turning to `COc1cc2c(c(OC)c1OC)C(=O)CC(c1cccc(NC(=O)c3cc(NC(=O)[C@@H](N)CO)ccc3C)c1)O2` (stereo partly drawn), the growth in [1] is 100%; in [2], 108%; in assay [3], 104%; in assay [4], 101%; in [5], 112%; in assay [6] it was 111%. The growth was 114% in assay [7]; 121% in assay [8]; 110% in assay [9]; 104% in assay [10]; 110% in assay [11]; 121% in assay [12]. The growth in assay [13] is 120%; in assay [14], 119%; in assay [15], 103%; in [16] it was 116%; in [17] it was 115%; in assay [18], 108%. For the same compound, in assay [19], the growth was 92.6%.

`COc1cc(-c2nc3cc(Cl)c(Cl)cc3[nH]2)ccc1OCc1nnc(-c2cccs2)o1`: the growth is 31.1% in assay [1]; 59.2% in [2]; 38% in assay [3]; 83.3% in assay [4]; 40.8% in assay [5]; 47.8% in assay [6]. The growth was 59.4% in [7]; 91.2% in assay [8]; 63.9% in [9]; 39.5% in assay [10]; 84% in assay [11]; 28.1% in assay [12]. The growth is 55.2% in assay [13]; 33% in assay [14]; 3.79% (active) in assay [15]; 29% in assay [16]; 43.9% in assay [17]; 71.5% in assay [18]. Moreover, the growth in assay [19] was 46.4%.

`COc1ccc(/C=C/c2n(Cc3ccc4ccccc4c3)c3ccccc3[n+]2Cc2ccc3ccccc3c2)cc1`: the growth was -34.9% (active) in [1]; -48.5% (active) in [2]; -75.2% (active) in [3]; -98.4% (active) in assay [4]; -65% (active) in assay [5]; -95.7% (active) in [6]. Moreover, the growth is -76.2% (active) in assay [7]; -82.8% (active) in [8]; -59.3% (active) in [9]; -53.4% (active) in assay [10]; -70.1% (active) in assay [11]; -93.1% (active) in assay [12]. The growth in assay [13] is -91.1% (active); in [14], -96.2% (active); in [15] it was -71.3% (active); in assay [16], -95.3% (active); in assay [17] it was -84.3% (active); in assay [18] it was -84.5% (active). In addition, the growth in assay [19] is -83.9% (active).

For the compound `Cc1ccc(-c2nc(C#N)c(S(=O)(=O)N3CCN(S(=O)(=O)c4ccc(Cl)cc4)CC3)o2)cc1`, the growth in [1] was 47.3%; in assay [2], 97%; in assay [3], 82.2%; in assay [4], 105%; in assay [5], 86.8%; in assay [6], 87.2%. For the same compound, the growth in assay [7] is 95.8%; in assay [8] it was 114%; in assay [9], 65.2%; in assay [10], 91%; in assay [11], 92.1%; in assay [12], 99.8%. Moreover, the growth is 94.8% in assay [13]; 109% in assay [14]; 75.8% in [15]; 84.9% in assay [16]; 106% in assay [17]; 109% in [18]. Also, the growth in assay [19] was 61.9%.
